Data from PubChem BioAssay AID1456 (Vanderbilt High Throughput Screening Facility, 2008).
In all, about 190,000 compounds went through this assay and about 4,100 (2.2%) were called active.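 Rule for the calls: active = thallium flux slope and its plate-corrected score both differing from the plate sample mean at a set confidence after two filtering rounds, in either direction; inactive = the rest.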 Shown is part of a subset that was picked to be rich in actives.

Biological target: Solute carrier family 12 member 5 (Homo sapiens) (UniProt Q9H2X9)
Sequence (Q9H2X9 whole entry, looked up): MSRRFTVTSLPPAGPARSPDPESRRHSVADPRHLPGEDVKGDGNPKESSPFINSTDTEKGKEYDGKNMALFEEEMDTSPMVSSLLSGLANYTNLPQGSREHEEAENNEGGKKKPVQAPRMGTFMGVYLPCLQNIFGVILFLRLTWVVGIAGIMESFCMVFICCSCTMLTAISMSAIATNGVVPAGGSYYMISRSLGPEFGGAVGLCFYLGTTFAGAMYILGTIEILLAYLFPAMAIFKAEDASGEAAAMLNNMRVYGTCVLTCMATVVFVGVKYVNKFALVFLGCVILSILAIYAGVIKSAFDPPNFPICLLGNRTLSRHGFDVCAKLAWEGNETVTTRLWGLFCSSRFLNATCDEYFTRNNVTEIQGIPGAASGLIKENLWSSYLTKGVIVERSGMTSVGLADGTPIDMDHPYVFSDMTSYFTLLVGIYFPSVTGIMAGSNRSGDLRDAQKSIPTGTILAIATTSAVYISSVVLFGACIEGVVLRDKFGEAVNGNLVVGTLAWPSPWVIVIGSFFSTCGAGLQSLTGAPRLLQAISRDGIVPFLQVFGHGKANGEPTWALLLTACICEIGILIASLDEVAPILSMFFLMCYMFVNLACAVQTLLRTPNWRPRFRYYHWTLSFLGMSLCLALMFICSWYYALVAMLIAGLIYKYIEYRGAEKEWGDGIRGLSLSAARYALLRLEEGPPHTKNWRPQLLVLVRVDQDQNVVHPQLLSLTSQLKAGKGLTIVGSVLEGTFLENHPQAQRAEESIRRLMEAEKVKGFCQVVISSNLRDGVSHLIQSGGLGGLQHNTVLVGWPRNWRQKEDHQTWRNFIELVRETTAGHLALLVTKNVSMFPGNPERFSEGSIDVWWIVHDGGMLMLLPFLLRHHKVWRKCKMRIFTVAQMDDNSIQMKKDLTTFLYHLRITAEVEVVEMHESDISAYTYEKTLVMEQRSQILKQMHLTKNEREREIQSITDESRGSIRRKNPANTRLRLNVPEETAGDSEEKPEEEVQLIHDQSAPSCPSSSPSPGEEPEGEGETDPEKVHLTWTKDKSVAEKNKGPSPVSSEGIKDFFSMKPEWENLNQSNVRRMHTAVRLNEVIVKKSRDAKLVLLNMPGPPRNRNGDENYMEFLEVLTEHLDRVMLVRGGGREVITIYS
Experiment: KCC2 cotransporter modulators, thallium flux, primary screen, cell-based, HEK293 KCC2, FluoZin-2 fluorescence, MLSMR (AID 1456);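 for B-score of Tl+ flux slope (higher = more flux/activation; lower = inhibition): slope of fluorescence scaled to starting intensity during 10 to 20 s after thallium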
Settings: KCC2 cells, thallium flux FluoZin-2 fluorescence; at 10 µM

Row | SMILES | B-score of Tl+ flux slope (higher = more flux/activation; lower = inhibition)
1 | CCN1CCN(CC(=O)c2cc(OC)c(OC)c(OC)c2)CC1 | 0.89 (inactive)
2 | COc1ccc(-c2nc(CS(=O)CC(=O)N3CCc4ccccc4C3)c(C)o2)cc1 (configuration not stated) | -6.3 (active)
3 | CCC(C)NC(=O)CN(C1CCCCC1)S(C)(=O)=O (configuration not stated) | 0.0328 (inactive)
4 | Cc1c(C(=O)NC(=S)NCc2cccnc2)oc2ccccc12 | 13.6 (active)
5 | Cc1ccc(C2CC(c3cccc(C)c3)n3nc(N)nc3N2)cc1 (configuration not stated) | 1.35 (inactive)
6 | Cc1cccc(OCC(=O)Nc2ccccc2F)c1 | 0.917 (inactive)
7 | O=C1/C(=C\c2ccsc2)NC(=S)N1c1ccccc1 | 11.5 (active)
8 | O=C(Nc1ccc2ccccc2c1)/C(=C/c1cccc(Br)c1)NC(=O)c1ccco1 | -1.51 (inactive)
9 | O=C(CN1CCN(C/C=C/c2ccccc2)CC1)Nc1ccc(F)cc1F | 0.952 (inactive)
10 | O=C(NN=C1CCC(=NNC(=O)c2cccnc2)CC1)c1cccnc1 | 0.0392 (inactive)
11 | FC(F)Oc1ccccc1NC(=S)Nc1cccc(Cl)c1Cl | 6.89 (active)
12 | COc1cccc(CC(=O)Nc2ccc(-c3csc(C)n3)cc2)c1 | -1.35 (inactive)
13 | CCOCC(=O)Nc1sc2c(c1C(=O)OCC)CCCC2 | 0.549 (inactive)
14 | O=S(=O)(Nc1ccc(OC(F)(F)F)cc1)c1cccc2nonc12 | -0.299 (inactive)
15 | Cc1cccc(OCCC(=O)Nc2cc(S(=O)(=O)N3CCCCC3)ccc2N2CCOCC2)c1 | 0.115 (inactive)
16 | COc1cc(NC(=O)c2ccc(CNc3c(N4CCCC4)c(=O)c3=O)cc2)cc(OC)c1OC | 0.127 (inactive)
17 | CN(C)c1cc(-c2ccc(F)cc2)oc(=O)c1Cl | 0.0271 (inactive)
18 | Cc1ccc(OCc2nc(C#N)c(N3CCCC3)o2)cc1 | -0.743 (inactive)
19 | CCOC(=O)C1CCCN(C(=O)C2CCN(c3nnc(-n4cccc4)s3)CC2)C1 (configuration not stated) | -0.42 (inactive)
20 | S=C(Nc1cccc(Cl)c1)Nc1ccc2cn[nH]c2c1 | -0.0612 (inactive)
21 | CCOC(=O)c1c(NC(=O)C2(C)Cc3ccccc3C(=O)O2)sc2c1CCCC2 (configuration not stated) | 1.05 (inactive)
22 | O=C(O)c1ccccc1C(=O)Nc1ccccc1[N+](=O)[O-] | -0.0678 (inactive)
23 | Cc1ccc(/C=N/NC(=O)CN2CCN(Cc3ccccc3)CC2)s1 | 0.187 (inactive)
24 | COc1ccc(Cl)cc1NC(=O)CCN1CCOCC1 | -0.478 (inactive)
25 | C=CCNC(=S)N1CCc2[nH]c3ccccc3c2C1 | -0.783 (inactive)
26 | N#Cc1nc(COc2ccc(-c3ccccc3)cc2)oc1NCc1cccnc1 | -4.77 (active)

Row | SMILES | B-score of Tl+ flux slope (higher = more flux/activation; lower = inhibition)
27 | O=C(Nc1cc(Cl)cc(Cl)c1)C(NCCCO)c1ccccc1 (configuration not stated) | -0.607 (inactive)
28 | CCc1c(SCCC(=O)O)nc2ccccc2c1C | 3.44 (active)
29 | CC(=O)c1cccc(S(=O)(=O)N2CCC(n3nnc4cc(F)ccc43)CC2)c1 | -0.212 (inactive)
30 | COc1ccc(S(=O)(=O)N(CC(=O)N/N=C/c2ccccc2C(=O)O)c2ccccc2OC)cc1 | 0.515 (inactive)
31 | c1ccc2c(C[n+]3csc4ccccc43)cccc2c1 | 4.99 (active)
32 | COC(=O)[C@H](C)[C@H]1C[C@]1(C)[C@H](NC(=O)OCc1ccccc1)c1ccccc1 | 2.81 (inactive)
33 | COC(=O)CSc1nc(C2CC2)nc2ccccc12 | -0.171 (inactive)
34 | O=C(NCCCn1ccnc1)C(=O)NCC1OCCN1S(=O)(=O)c1cc(F)ccc1F (configuration not stated) | -0.0662 (inactive)
35 | O=C(Nc1nncs1)c1ccccc1NS(=O)(=O)c1cccs1 | -1.71 (inactive)
36 | Cc1nnc2n1N=C(c1ccc3c(c1)NC(=O)CO3)CS2 | -0.931 (inactive)
37 | O=C1CC(c2cccc(F)c2)C2=C(CCCC2=O)N1 (configuration not stated) | -0.124 (inactive)
38 | Oc1oc(-c2ccccc2Br)nc1/C=N/c1ccccn1 | 1.39 (inactive)
39 | N#Cc1c2c(c(-c3ccccc3)[nH]c1=O)CCCC2 | -0.0377 (inactive)
40 | CCc1ccc(Nc2nnc(SCC(=O)c3ccc4c(c3)NC(=O)CO4)s2)cc1 | -5.32 (active)
41 | Nc1ccc(N=Nc2ccccc2Cl)c(N)n1 | -0.811 (inactive)
42 | CCOC(=O)c1ccc(NC(=O)CSc2ncccn2)cc1 | 1.85 (inactive)
43 | Cc1ccc(COc2ccc(C(=O)NN)cc2)cc1 | -0.198 (inactive)
44 | O=C(COC(=O)c1ccccc1SCC(=O)NC1CCCCC1)NC1CCCCC1 | 0.427 (inactive)
45 | CC(C)CCNC(=O)C1CCC(CNc2c(N3CCC(C)CC3)c(=O)c2=O)CC1 (configuration not stated) | 0.284 (inactive)
46 | O=C(c1ccc(F)cc1)N1CCC(n2nnc3ccccc32)CC1 | 1.38 (inactive)
47 | Cc1ccc(Oc2cnn(-c3ccccc3)c(=O)c2Br)cc1 | -2.71 (inactive)
48 | COc1ccc2[nH]c(=S)cc(C)c2c1 | 13.9 (active)
49 | COc1ccc(NC(=O)CCN2C(=O)/C(=C/c3ccc4c(c3)OCO4)SC2=S)cc1 | -1.33 (inactive)
50 | Cc1nc2ccccc2cc1C(=O)N/N=C/c1ccc([N+](=O)[O-])cc1 | -1.83 (inactive)
51 | O=C(NN1C(=O)C2C(C1=O)C1C=CC2C12CC2)c1ccccc1Cl (configuration not stated) | 0.716 (inactive)
52 | CCOC(=O)C(=O)C1C(=O)Nc2ccccc21 (configuration not stated) | inactive
